PG9 Ab binder: small molecules binding HIV-1 gp120 antibody PG9; TR-FRET gp120-PG9 antibody binding; inhibition, % at 6.7 µM; 360,000 tested, 0.43% active; AID 624416; in the data active means inhibition above about 8.5%
ABCB6 inh MLPCN: human ABCB6 transporter inhibition | 360,000 tested, 0.19% active | K562-ABCB6 porphyrin accumulation, flow cytometry, 1 h; active compounds read low | fluorescence ratio to DMSO, % at 10 µM;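 active means fluorescence ratio to DMSO below 75%, the collection mean minus 3 SD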;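 further: signal is porphyrin accumulated inside mitochondria; 100% equals median channel fluorescence of DMSO control wells; lower ratio means ABCB6 inhibition with less porphyrin fluorescence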
Granule exo inh: blocks lytic granule exocytosis. TALL-104 LAMP-1 surface exposure, flow cytometry; cells stimulated with thapsigargin and PMA. inhibition, % at 10 µM. 360,000 tested, 0.66% active;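 active means inhibition above about 55%, limit read from the data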
rCAG binder: r(CAG) repeat RNA binding; TO-PRO-1 dye displacement fluorescence; AID 651821; inhibition, % at 3 µM; 370,000 tested, 1.3% active;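 active means inhibition above the plate cutoff, the mean of all test compounds on that plate plus 3 SD, cut at about 35% in these data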;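 further: 0% = DMSO alone and 100% = 100 µM mitoxantrone as full dye displacement; higher means more dye released from RNA so lower well fluorescence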
PG9 bind confirm: confirmation of small molecules binding HIV-1 gp120 antibody PG9. 1,500 tested, 90% active. shares compounds with PG9 Ab binder. inhibition, % at 6.7 µM. TR-FRET PG9 antibody binding, biochemical; in the data active means inhibition above about 9%
PGV04 counter: counter-screen for PG9 binders: binding control antibody PGV04 | inhibition, % at 6.7 µM | AID 651604 | TR-FRET PGV04 antibody-gp120 binding, biochemical | shares compounds with PG9 Ab binder | 1,500 tested, 95% active; in the data active means inhibition above about 9.5%
The depositor's hits bear a star. Shown are actives, neighbours in structure and some others; about 2.5% of the full set was active somewhere.

Results for CCCCn1c(NC(=O)c2ccccc2)c(C#N)c2nc3ccccc3nc21 ?
PG9 Ab binder: 1; ABCB6 inh MLPCN: 146; Granule exo inh: 14; rCAG binder: 15

Results for COc1cccc(NC(=O)Nc2nc3ncccn3c2-c2ccc(C)cc2)c1 ?
rCAG binder: 2

How did CC1CCN(C(=O)c2ncn3c2c(=O)[nH]c2ccc(Br)cc23)CC1 do in these assays?
PG9 Ab binder: 9.1*; ABCB6 inh MLPCN: 100; Granule exo inh: 2; rCAG binder: 1; PG9 bind confirm: 14*; PGV04 counter: 18*

How did Cc1sc2ncnc(SCC(=O)NC(=O)c3cccn3C)c2c1C do in these assays?
PG9 Ab binder: 53*; ABCB6 inh MLPCN: 95; Granule exo inh: 3; rCAG binder: 7; PG9 bind confirm: 55*; PGV04 counter: 66*

Results for O=C(COC(=O)c1ccccc1C(=O)c1ccc(Cl)cc1)NC(c1ccccc1)c1ccccc1 ?
PG9 Ab binder: 17*; ABCB6 inh MLPCN: 97; Granule exo inh: 0; rCAG binder: 24; PG9 bind confirm: 25*; PGV04 counter: 47*

How did COC(=O)c1ccc(N2C(=O)CC(N3CCOCC3)C2=O)cc1 (configuration not stated) do in these assays?
PG9 Ab binder: 13*; ABCB6 inh MLPCN: 97; Granule exo inh: 8; rCAG binder: 2; PG9 bind confirm: 7; PGV04 counter: 9.3*

What do the screens show for `Cc1cc(C(=O)NNC(=O)c2ccc(NC(=O)CC#N)cc2)c(C)o1`?
PG9 Ab binder: 1; ABCB6 inh MLPCN: 97; Granule exo inh: -3; rCAG binder: 8

What do the screens show for `N=c1oc2ccc3ccccc3c2cc1-c1nnc2n1CCCCC2`?
PG9 Ab binder: 2; ABCB6 inh MLPCN: 100; Granule exo inh: -2; rCAG binder: 0

Results for CN1/C(=C/c2cccc[n+]2CCO)Sc2ccccc21 ?
PG9 Ab binder: 1; ABCB6 inh MLPCN: 115; Granule exo inh: 0; rCAG binder: -4

What do the screens show for `Cc1noc(C)c1NC(=O)N(C)C[C@H]1Oc2ccc(NC(=O)Cn3cnnn3)cc2C(=O)N([C@H](C)CO)C[C@@H]1C`?
PG9 Ab binder: 0; ABCB6 inh MLPCN: 98; Granule exo inh: 1; rCAG binder: 2

How did COc1cccc(-c2ccc(C#N)c(SCC(=O)NCc3ccco3)n2)c1 do in these assays?
PG9 Ab binder: 11*; ABCB6 inh MLPCN: 99; Granule exo inh: 5; rCAG binder: 2; PG9 bind confirm: 20*; PGV04 counter: 36*

Results for COc1ccc2oc(=N)c(C(=O)Nc3ccccc3)cc2c1 ?
PG9 Ab binder: 18*; ABCB6 inh MLPCN: 102; Granule exo inh: 0; rCAG binder: 0; PG9 bind confirm: 6; PGV04 counter: 9.2*

How did CCOc1ccc(-n2c(SCC(=O)Nc3ccc4c(c3)OCCO4)nnc2-c2ccncc2)cc1 do in these assays?
rCAG binder: 2

How did CCc1cc2ccccc2nc1SCC(=O)Nc1cc(C)on1 do in these assays?
PG9 Ab binder: 22*; ABCB6 inh MLPCN: 97; Granule exo inh: -2; rCAG binder: 0; PG9 bind confirm: 22*; PGV04 counter: 30*

Results for COc1ccc(Cl)cc1C(=O)NNC(=O)c1n[nH]c2ccccc12 ?
PG9 Ab binder: 10*; ABCB6 inh MLPCN: 94; Granule exo inh: 12; rCAG binder: 1; PG9 bind confirm: 24*; PGV04 counter: 31*

What do the screens show for `O=C(Nc1ccccc1)c1cnc(-c2ccccc2)nc1-c1ccccc1`?
PG9 Ab binder: 16*; ABCB6 inh MLPCN: 90; Granule exo inh: 8; rCAG binder: 1; PG9 bind confirm: 20*; PGV04 counter: 28*

How did O=C(O)c1ccc2nc(C(F)(F)F)[nH]c2c1 do in these assays?
PG9 Ab binder: -2; ABCB6 inh MLPCN: 93; Granule exo inh: 1; rCAG binder: -2

How did CCOc1ccc(Nc2nc3ccccc3c(=O)s2)cc1 do in these assays?
PG9 Ab binder: 17*; ABCB6 inh MLPCN: 97; Granule exo inh: 11; rCAG binder: -2; PG9 bind confirm: 18*; PGV04 counter: 20*

Results for Cc1cc(NC(=O)CSc2nc(-c3ccccc3)c(C#N)c(=O)[nH]2)no1 ?
PG9 Ab binder: 18*; ABCB6 inh MLPCN: 109; Granule exo inh: -3; rCAG binder: 16; PG9 bind confirm: 28*; PGV04 counter: 35*

What do the screens show for `CC(=O)O[C@H]1CC[C@@]2(C)[C@@H](CC[C@H]3[C@@H]4CC[C@H](C(C)O)[C@@]4(C)CC(=O)[C@@H]32)C1` (some centres not stated)?
PG9 Ab binder: -1; ABCB6 inh MLPCN: 97; Granule exo inh: -6; rCAG binder: -4

How did CCN(CC)c1ccc(S(=O)(=O)N2CCOCC2)cc1NC(=O)CSc1n[nH]c(N)n1 do in these assays?
PG9 Ab binder: 1; ABCB6 inh MLPCN: 95; Granule exo inh: -3; rCAG binder: 2

What do the screens show for `CCC(C)c1ccc(OCC(=O)Nc2ccc3c(c2)C(=O)NC3=O)cc1` (configuration not stated)?
PG9 Ab binder: -1; ABCB6 inh MLPCN: 94; Granule exo inh: 0; rCAG binder: 2

What do the screens show for `O=[N+]([O-])c1ccc(S(=O)(=O)Nc2ccc(-c3ccc(N4CCCC4)nn3)cc2)cc1`?
PG9 Ab binder: 2; ABCB6 inh MLPCN: 97; Granule exo inh: 1; rCAG binder: 25

Results for CC(C)(C)c1nc(SCC(=O)NC2CCCC2)c2ccccc2n1 ?
PG9 Ab binder: 9.9*; ABCB6 inh MLPCN: 101; Granule exo inh: -5; rCAG binder: -4; PG9 bind confirm: 13*; PGV04 counter: 17*

What do the screens show for `Cc1cccc(S(=O)(=O)Nc2cccc3c2C(=O)c2ccccc2-3)c1`?
PG9 Ab binder: 11*; ABCB6 inh MLPCN: 101; Granule exo inh: 0; rCAG binder: 22; PG9 bind confirm: 15*; PGV04 counter: 17*

How did CC(OC(=O)CCN=C1NS(=O)(=O)c2ccccc21)C(=O)Nc1ccc(F)c(F)c1F (configuration not stated) do in these assays?
PG9 Ab binder: -3; ABCB6 inh MLPCN: 100; Granule exo inh: -16; rCAG binder: 0

What do the screens show for `CC(=O)Nc1nc2ccc(S(=O)(=O)N3CCCCC3)cc2s1`?
PG9 Ab binder: -1; ABCB6 inh MLPCN: 106; Granule exo inh: -3; rCAG binder: 4

Results for CCN(CC(=O)Nc1ccc(NC(C)=O)cc1)C(=O)CSc1ncnc2sc(C)c(C)c12 ?
PG9 Ab binder: 11*; ABCB6 inh MLPCN: 100; Granule exo inh: 1; rCAG binder: 5; PG9 bind confirm: 7; PGV04 counter: 24*

What do the screens show for `CSCC[C@@H](CO)NC(=O)[C@H]1O[C@@H](n2ccc(=O)[nH]c2=O)[C@H](O)[C@@H]1O`?
PG9 Ab binder: -2; ABCB6 inh MLPCN: 94; Granule exo inh: -2; rCAG binder: 0

Bioassay records from PubChem.
